Test results taken from PubChem BioAssay AID1159580 (chemical genetic matrix, 2015).
“And” between values parts separate entries of the source, which are not always exact repeats. Identical values can stand only once. Screen size: about 5,500 compounds; about 2,000 (36%) were called active. About 18% were inconclusive and are not listed. Cut-off read from the data, not from the text of the source: active = normalized growth mostly below about 0.91 (no sharp cut-off); inconclusive = no clear call, values can overlap the other calls; inactive = mostly above about 0.92. The list shows a part of the results.

Test: chemical genetic growth profiling, strain panel (AID 1159580);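 note: tested at 20 µM; growth read once vehicle control cultures reached saturation at 30 °C; 1 = growth at the plate median or of vehicle wells; lower values mean less growth of the strain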
Conditions: S. cerevisiae deletion strains, growth OD

Measured: normalized growth

CC(C)[C@@H]1CC[C@@H](C)C[C@H]1O
inactive: locus YAL021C, strain ccr4, hits give low values 0.968 | locus YAL026C, strain drs2, hits give low values 0.987 | locus YAL030W, strain snc1, hits give low values 0.984 | locus YBL061C, strain skt5, hits give low values 1.01 | locus YBR009C, strain hhf1, hits give low values 0.998 | locus YBR021W, strain FUR4, hits give low values 1.03 | locus YBR023C, strain chs3, hits give low values 1.01 | locus YBR171W, strain sec66, hits give low values 0.973 | locus YBR229C, strain ROT2, hits give low values 1.01 | locus YBR231C, strain swc5, hits give low values 0.988 | locus YBR279W, strain paf1, hits give low values 0.998 | locus YCL011C, strain gbp2, hits give low values 0.982 | locus YCL016C, strain dcc1, hits give low values 0.995 | locus YCL029C, strain bik1, hits give low values 1.01 | locus YCL061C, strain MRC1, hits give low values 0.986 | locus YCL069W, strain vba3, hits give low values 0.973 | locus YCR088W, strain abp1, hits give low values 0.979 | locus YDL005C, strain med2, hits give low values 0.98 | locus YDL035C, strain GPR1, hits give low values 1.02 | locus YDL040C, strain nat1, hits give low values 0.979 | locus YDL074C, strain BRE1, hits give low values 0.997 | locus YDL101C, strain DUN1, hits give low values 1.01 | locus YDL134C, strain PPH21, hits give low values 1.01 | locus YDL185W, strain tfp1, hits give low values 1.02 | locus YDL192W, strain arf1, hits give low values 1.02 | locus YDR001C, strain nth1, hits give low values 0.978 | locus YDR069C, strain doa4, hits give low values 0.992 | locus YDR101C, strain arx1, hits give low values 0.996 | locus YDR137W, strain rgp1, hits give low values 0.898 | locus YDR150W, strain NUM1, hits give low values 1.01 | locus YDR159W, strain sac3, hits give low values 0.964 | locus YDR162C, strain NBP2, hits give low values 1.02 | locus YDR195W, strain ref2 0.986 | locus YDR297W, strain sur2, hits give low values 0.984 | locus YDR318W, strain mcm21, hits give low values 1.02 | locus YDR334W, strain swr1, hits give low values 0.951 | locus YDR335W, strain msn5, hits give low values 0.984 | locus YDR388W, hits give low values 1.01 | locus YDR392W, strain spt3, hits give low values 0.958 | locus YDR502C, strain sam2, hits give low values 1.01 | locus YEL003W, strain gim4, hits give low values 0.989 | locus YEL037C, strain rad23, hits give low values 0.968 | locus YEL061C, strain CIN8 (second series), hits give low values 0.963 | locus YEL061C, strain CIN8, hits give low values 1.01 | locus YER015W, strain faa2, hits give low values 0.996 | locus YER016W, strain bim1, hits give low values 0.992 | locus YER110C, hits give low values 1.03 | locus YER111C, strain swi4, hits give low values 0.961 | locus YER155C, strain BEM2 (second series), hits give low values 0.94 | locus YER155C, strain BEM2, hits give low values 1.01 | locus YER167W, strain BCK2, hits give low values 1.02 | locus YFR010W, strain ubp6, hits give low values 0.989 | locus YGL078C, strain dbp3, hits give low values 1.02 | locus YGL086W, strain mad1, hits give low values 1.01 | locus YGL167C, strain pmr1, hits give low values 1 | locus YGL173C, strain kem1, hits give low values 0.999 | locus YGL227W, strain vid30, hits give low values 0.981 | locus YGL240W, strain doc1, hits give low values 0.995 | locus YGL248W, strain PDE1, hits give low values 0.992 | locus YGL253W, strain hxk2, hits give low values 0.995 | locus YGR078C, strain PAC10, hits give low values 0.975 | locus YGR135W, strain pre9, hits give low values 1.04 | locus YGR229C, strain SMI1, hits give low values 1.03 | locus YGR252W, strain gcn5, hits give low values 1.03 | locus YHR013C, strain ard1, hits give low values 1.03 | locus YHR027C, strain rpn1, hits give low values 0.996 | locus YHR030C, strain SLT2, hits give low values 1.01 and 0.979 | locus YHR079C, strain IRE1 (second series), hits give low values 1.01 | locus YHR079C, strain IRE1, hits give low values 0.991 | locus YHR094C, strain hxt1, hits give low values 1.02 | locus YHR129C, strain ARP1, hits give low values 1.01 | locus YHR142W, strain chs7, hits give low values 0.988 | locus YHR200W, strain rpn10, hits give low values 1.02 | locus YIL066C, strain RNR3, hits give low values 0.994 | locus YIL073C, strain SPO22, hits give low values 1.09 | locus YIL125W, strain kgd1, hits give low values 1.01 | locus YIR030C, strain dcg1, hits give low values 1.01 | locus YJL092W, strain hpr5, hits give low values 0.977 | locus YJL095W, strain BCK1 (second series), hits give low values 0.986 | locus YJL095W, strain BCK1, hits give low values 0.972 and 0.985 | locus YJL115W, strain asf1, hits give low values 0.981 | locus YJL129C, strain trk1, hits give low values 0.937 | locus YJL134W, strain LCB3, hits give low values 1.01 | locus YJL154C, strain vps35, hits give low values 0.972 | locus YJL164C, strain tpk1, hits give low values 0.998 | locus YJL166W, strain qcr8, hits give low values 0.986 | locus YJL168C, strain set2, hits give low values 1.01 | locus YJL187C, strain SWE1 (second series), hits give low values 0.984 | locus YJL187C, strain SWE1, hits give low values 0.99 | locus YJR043C, strain POL32, hits give low values 1.02
